TcdB GH inh: TcdB glycohydrolase inhibition; P18177; TcdB glycohydrolase enzymatic assay, plate reader; inhibition, % at 9.99 µM; 350,000 compounds, 0.24% hits; AID 652162; in the data active means inhibition above about 10%
BoNT F protease: blocks Botulinum neurotoxin F light chain protease; Multiplex microsphere protease cleavage assay, flow cytometry; inhibition, % at 10 µM; 360,000 compounds, 0.22% hits; AID 588497; in the data active means inhibition above about 35%, passing the limit was not always enough; inconclusive means no clear call, values can overlap the other calls; further: plate controls were buffer without enzyme for full effect and enzyme alone for no effect
Anthrax LF prot: blocks Bacillus anthracis lethal factor protease; multiplex microsphere protease cleavage assay, LF; inhibition, % at 10 µM; 360,000 compounds, 0.12% hits; further: plate controls were buffer without enzyme for full effect and enzyme alone for no effect
Bead autofluor: compound fluorescence in toxin protease inhibitor counterscreen; compound autofluorescence counterscreen, microsphere flow cytometry; stronger effect = higher value; fluorescence intensity (concentration not given with the values); 360,000 compounds, 3.1% hits; in the data active means fluorescence intensity above about 16000; inconclusive means no clear call, values can overlap the other calls
BoNT-A LC inh2: inhibitors of Botulinum neurotoxin A light chain protease | multiplex microsphere protease substrate cleavage, flow cytometry | inhibition, % at 10 µM | 360,000 compounds, 0.17% hits | AID 588499; further: plate controls were buffer without enzyme for full effect and enzyme alone for no effect
BoNTA LC inh 1: BoNT/A light chain protease inhibition; shares compounds with BoNT F protease; multiplex microsphere protease assay, flow cytometry; 720 compounds, 3% hits; AID 602139; inhibition, % at 10 µM; in the data active means inhibition above about 32%
BoNT-F LC CP1: BoNT/F light chain protease inhibition; shares compounds with BoNT F protease; multiplex microsphere protease cleavage assay, flow cytometry; inhibition, % at 10 µM; 720 tested, under 10 active; AID 602140; call rule not given here
LF protease CP1: Bacillus anthracis lethal factor protease inhibition; multiplex microsphere protease cleavage assay, LF; inhibition, % at 10 µM; shares compounds with BoNT F protease; 720 tested, under 10 active; call rule not given here
BoNTA LC inh 2: blocks botulinum neurotoxin A light chain protease | shares compounds with BoNT-A LC inh2 | multiplex microsphere protease cleavage assay, flow cytometry | inhibition, % at 10 µM | 150 compounds, 10% hits | AID 602325; in the data active means inhibition above about 24%
LF protease CP2: inhibitors of Bacillus anthracis lethal factor protease | shares compounds with BoNT-A LC inh2 | multiplex microsphere protease cleavage assay | inhibition, % at 10 µM | 150 compounds, 7% hits; in the data active means inhibition above about 25%
BoNTF LC inh 2: blocks botulinum neurotoxin F light chain protease | shares compounds with BoNT-A LC inh2 | multiplex microsphere protease cleavage assay, flow cytometry | inhibition, % at 10 µM | 150 compounds, 7% hits | AID 602336; in the data active means inhibition above about 25%
An asterisk follows results filed as active; ? = inconclusive; / = no result shown. The entries come from a sample that favours hits as a whole. Unless noted, no stated cut-off is given here; in the data, active means inhibition above about 30%; inconclusive means no clear call, values can overlap the other calls; inactive means below that.

SMILES | TcdB GH inh | BoNT F protease | Anthrax LF prot | Bead autofluor | BoNT-A LC inh2 | BoNTA LC inh 1 | BoNT-F LC CP1 | LF protease CP1 | others
CCCNC(=O)N1CC2(C1)[C@H](c1ccccc1)[C@H](CO)N2Cc1ccccn1 | -0.1 | / | / | / | / | / | / | /
COc1ccc2c3c(n(C)c2c1)[C@H](CO)N(Cc1ccccc1)CC31CCN(C(=O)C2CC2)CC1 | -2.4 | / | / | / | / | / | / | /
Cc1ccccc1OCC(=O)Nc1nnc(C2CCCCC2)s1 | 0.0 | 47.0* | -2.5 | 2965 | -0.8 | -0.7 | -3.3 | -2.5
CSc1nnc2c(n1)c(C)nn2-c1cccc(C)c1 | / | 9.9 | 52.9* | 6571 | 68.8* | 33.3* | 4.0 | 19.7
CCn1c(N)c(C(=O)N2CCOCC2)sc1=S | / | -16.1 | -6.5 | 2855 | -1.2 | / | / | /
Cc1noc(C)c1NC(=O)N[C@H]1CC[C@H](CC(=O)Nc2ccc(-c3ccccc3)cc2)O[C@@H]1CO | 0.2 | / | / | / | / | / | / | /
COc1ccc(S(=O)(=O)Nc2cc(OC)c(NC(=O)c3ccco3)cc2OC)cc1 | / | -0.8 | -1.7 | 9199 | -1.0 | / | / | /
CN1C(=O)c2cc(NC(=O)C3CCCCC3)ccc2OC[C@@H]2O[C@H](CC(=O)NC3CCCC3)CC[C@@H]21 | 0.1 | / | / | / | / | / | / | /
Cn1ccc2c(-c3cncc4ccccc34)cc3c(c21)C1CCC3C1 (stereo unspecified) | 1.4 | -0.2 | 29.6* | 3532 | 47.6* | / | / | / | BoNTA LC inh 2=10.1;LF protease CP2=9.6;BoNTF LC inh 2=4.0
O=[N+]([O-])c1ccc(N(c2ccccc2)c2ccccc2)cc1 | / | 24.2 | 46.7* | 21531* | 58.2* | 21.1 | 9.9 | 16.0
NS(=O)(=O)c1ccc(NCc2c(F)cccc2Cl)cc1 | / | 45.7* | -8.0 | 8836 | 38.3* | 0.7 | -0.3 | -2.6
CCN(CC)c1ccc2cc(S(=O)(=O)c3ccc(C)cc3)c(=O)oc2c1 | / | -5.3 | 15.0 | 2271 | 23.9 | / | / | / | BoNTA LC inh 2=5.2;LF protease CP2=4.9;BoNTF LC inh 2=1.9
COc1ccc(-n2c(C)nnc2SCC(=O)N2CCOCC2)cc1 | 1.4 | 47.2* | 0.2 | 3824 | -4.3 | 1.0 | 1.9 | -2.3
COc1cc(-c2nc3ccccn3c2NCC2CCCO2)ccc1O (stereo unspecified) | / | -4.0 | -1.8 | 11200 | 0.2 | / | / | /
COc1ccc(CNC(=O)C[C@@H]2CC[C@H]3[C@H](COc4ccc(NC(=O)C(C)C)cc4C(=O)N3C)O2)cc1 | 0.5 | / | / | / | / | / | / | /
CN(CC(=O)NCCc1ccc(S(N)(=O)=O)cc1)Cc1c(F)cccc1Cl | -0.1 | 40.5* | 4.8 | 3568 | -1.5 | 1.2 | -3.6 | -5.1
CCN1[C@@H]2Cn3c(ccc(-c4ccc(OC)cc4)c3=O)[C@H]1[C@@H](C(=O)NCC1CC1)[C@@H]2CO | -6.7 | / | / | / | / | / | / | /
Cn1ccc2c(-c3ccc(F)cc3F)cc3c(c21)C1CCC3C1 (stereo unspecified) | 0.4 | -12.3 | 7.2 | 4959 | 15.6 | / | / | / | BoNTA LC inh 2=1.6;LF protease CP2=-2.4;BoNTF LC inh 2=-9.5
C[C@H](CO)N1C[C@H](C)[C@@H](CN(C)S(=O)(=O)c2ccc(Cl)cc2)OCCCC[C@H](C)Oc2ccc(NS(C)(=O)=O)cc2C1=O | 2.0 | / | / | / | / | / | / | /
CC(=O)Nc1ccc(NC(=O)c2sc(-c3ccccc3)nc2C)cc1 | 0.7 | 42.8* | 22.3 | 3706 | -2.9 | 0.7 | -1.8 | 0.1
CCOc1ccccc1OCC(=O)Nc1nnc(COC)s1 | / | 53.4* | ? | ? | ? | 0.0 | -5.5 | -2.6
Cc1cc(C)c(NC(=O)C2CCCO2)c(C)c1NC(=O)C1CCCO1 (stereo unspecified) | 1.3 | 38.4* | -6.6 | 2848 | -1.6 | 0.3 | -3.6 | -5.8
CCn1c(SCC(=O)Nc2ccc(C)cc2)nc(O)cc1=O | -0.6 | 42.3* | 9.5 | 3877 | 3.1 | -0.3 | 5.8 | 6.3
CN(C)S(=O)(=O)c1ccc(Oc2ccccc2)cc1 | / | -4.2 | 0.9 | 2918 | 1.3 | / | / | /
CO[C@H]1CN(C)C(=O)c2cc(NC(C)=O)ccc2OC[C@@H](C)N(C(=O)CC2CC2)C[C@@H]1C | 1.5 | / | / | / | / | / | / | /
